From the supplement of paper PMC10849652
The full data set covers some 8,800 targets. This sample favours those with a hit. About 0.5% of all pairs of compound and target were hits.

What was measured:
Assay in all cases: log2 fold change, soluble protein after heating vs DMSO (PISA); higher = thermal stabilisation; K562 lysate, 10 uM; active = over 0.2 and 3.5 SD of the protein, either way, in both replicates (recomputed)
[1] = compound: C1=CC=C(C=C1)[C@H](COC2=CC3=C(C=C2)NC(=O)N3)NC(=O)C4=CC=CN(C4=O)CC5=CC(=C(C=C5)F)F
Procedure, shortened: (§1)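 Log-two fold change in thermal stability relative to solvent controls is reported from duplicates. For each sample, crude K562 extract from dounce-homogenised pellets in PBS pH 7.4 with 1 mM MgCl2, at 1 mg/mL protein, was treated with 10 μM compound for 30 min. Aliquots heated for 3 min across 48°C-58°C were pooled, brought to 0.5% NP-40 at 4°C and cleared at 21,000xg for 90 min. The supernatant was quantified by TMTpro 16plex LC-MS/MS with channel sums equalised.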

[2] = compound: CC1=C(SC2=C1C(=N[C@H](C3=NN=C(N32)C)CC(=O)N)C4=CC=C(C=C4)Cl)C
Procedure, shortened: as §1

[3] = compound: CC1=C2C(=CC=C1)N=C(N(C2=O)C3=CC=CC=C3C)CN4C=NC5=C(N=CN=C54)N
Procedure, shortened: as §1

[4] = compound: Cc1sc2c(c1C)C(c1ccc(Cl)cc1)=N[C@@H](CC(=O)OC(C)(C)C)c1nnc(C)n1-2
Procedure, shortened: as §1

[5] = compound: c1ccc([C@@H]2C[C@H]2NC2CCNCC2)cc1
Procedure, shortened: as §1

Measured: log2 fold change

UBR1 (UniProt Q8IWV7)
inactive: [1] -0.032 | [2] 0.002 | [3] -0.026 | [4] 0.026 | [5] 0

UBTF (UniProt P17480)
Chain of UniProt P17480 (P17480 whole entry, looked up): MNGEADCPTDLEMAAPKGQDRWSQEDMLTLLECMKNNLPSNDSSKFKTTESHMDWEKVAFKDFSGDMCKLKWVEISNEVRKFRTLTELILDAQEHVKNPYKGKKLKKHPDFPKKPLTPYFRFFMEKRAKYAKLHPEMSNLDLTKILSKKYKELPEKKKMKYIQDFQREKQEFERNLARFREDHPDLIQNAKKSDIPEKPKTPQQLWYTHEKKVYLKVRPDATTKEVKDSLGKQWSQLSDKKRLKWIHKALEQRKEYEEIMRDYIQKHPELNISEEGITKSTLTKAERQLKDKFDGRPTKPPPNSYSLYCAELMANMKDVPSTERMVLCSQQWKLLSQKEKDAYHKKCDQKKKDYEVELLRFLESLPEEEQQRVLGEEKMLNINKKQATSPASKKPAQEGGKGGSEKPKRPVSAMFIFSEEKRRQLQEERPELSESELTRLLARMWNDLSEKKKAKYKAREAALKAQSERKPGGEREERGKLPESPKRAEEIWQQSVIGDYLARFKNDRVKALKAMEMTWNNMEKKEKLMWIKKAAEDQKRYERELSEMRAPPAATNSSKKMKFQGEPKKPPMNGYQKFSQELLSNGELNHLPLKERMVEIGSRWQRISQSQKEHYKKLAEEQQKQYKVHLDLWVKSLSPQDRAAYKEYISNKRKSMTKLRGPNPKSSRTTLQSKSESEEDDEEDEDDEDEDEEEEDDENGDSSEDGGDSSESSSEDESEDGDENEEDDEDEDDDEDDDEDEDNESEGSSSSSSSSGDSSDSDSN
inactive: [1] -0.031 | [2] 0.028 | [3] -0.012 | [4] 0.007 | [5] 0.069

TUBA1B (UniProt P68363)
Chain of UniProt P68363 (P68363 whole entry, looked up): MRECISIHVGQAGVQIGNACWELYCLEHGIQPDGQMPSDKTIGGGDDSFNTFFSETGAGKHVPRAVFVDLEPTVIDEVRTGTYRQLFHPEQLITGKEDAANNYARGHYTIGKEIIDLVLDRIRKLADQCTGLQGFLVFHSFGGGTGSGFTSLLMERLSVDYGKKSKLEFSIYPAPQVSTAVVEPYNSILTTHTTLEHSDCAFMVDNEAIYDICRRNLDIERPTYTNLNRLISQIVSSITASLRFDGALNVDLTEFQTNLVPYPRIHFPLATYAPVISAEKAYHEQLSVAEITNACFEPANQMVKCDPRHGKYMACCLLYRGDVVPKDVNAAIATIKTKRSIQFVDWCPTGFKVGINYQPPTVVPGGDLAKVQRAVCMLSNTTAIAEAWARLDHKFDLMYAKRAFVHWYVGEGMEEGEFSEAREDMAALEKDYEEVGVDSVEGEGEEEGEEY
inactive: [1] -0.006 | [2] 0.014 | [3] 0.004 | [4] 0.015 | [5] -0.03

THOC5 (UniProt Q13769)
Chain of UniProt Q13769 (Q13769 whole entry, looked up): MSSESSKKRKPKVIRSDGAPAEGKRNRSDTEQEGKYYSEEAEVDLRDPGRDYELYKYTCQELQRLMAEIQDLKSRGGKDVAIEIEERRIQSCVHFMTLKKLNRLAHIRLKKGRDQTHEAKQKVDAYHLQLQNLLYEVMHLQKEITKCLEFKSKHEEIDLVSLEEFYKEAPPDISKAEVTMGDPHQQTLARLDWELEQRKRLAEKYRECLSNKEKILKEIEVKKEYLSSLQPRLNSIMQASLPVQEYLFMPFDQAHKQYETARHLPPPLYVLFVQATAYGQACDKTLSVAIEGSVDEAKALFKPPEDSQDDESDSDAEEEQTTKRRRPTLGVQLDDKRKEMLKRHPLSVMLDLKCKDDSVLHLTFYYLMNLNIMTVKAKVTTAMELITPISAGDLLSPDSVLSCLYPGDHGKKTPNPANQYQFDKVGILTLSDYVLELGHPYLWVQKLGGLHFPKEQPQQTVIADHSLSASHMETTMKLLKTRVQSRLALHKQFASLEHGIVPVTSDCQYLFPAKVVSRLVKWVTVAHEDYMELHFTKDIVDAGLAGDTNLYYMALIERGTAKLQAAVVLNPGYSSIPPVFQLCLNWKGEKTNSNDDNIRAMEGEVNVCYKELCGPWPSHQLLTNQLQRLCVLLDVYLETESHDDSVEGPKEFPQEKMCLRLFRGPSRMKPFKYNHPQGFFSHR
inactive: [1] 0.026 | [2] 0.048 | [3] 0.016 | [4] -0.01 | [5] 0.006

TRIM25 (UniProt Q14258)
Chain of UniProt Q14258 (Q14258 whole entry, looked up): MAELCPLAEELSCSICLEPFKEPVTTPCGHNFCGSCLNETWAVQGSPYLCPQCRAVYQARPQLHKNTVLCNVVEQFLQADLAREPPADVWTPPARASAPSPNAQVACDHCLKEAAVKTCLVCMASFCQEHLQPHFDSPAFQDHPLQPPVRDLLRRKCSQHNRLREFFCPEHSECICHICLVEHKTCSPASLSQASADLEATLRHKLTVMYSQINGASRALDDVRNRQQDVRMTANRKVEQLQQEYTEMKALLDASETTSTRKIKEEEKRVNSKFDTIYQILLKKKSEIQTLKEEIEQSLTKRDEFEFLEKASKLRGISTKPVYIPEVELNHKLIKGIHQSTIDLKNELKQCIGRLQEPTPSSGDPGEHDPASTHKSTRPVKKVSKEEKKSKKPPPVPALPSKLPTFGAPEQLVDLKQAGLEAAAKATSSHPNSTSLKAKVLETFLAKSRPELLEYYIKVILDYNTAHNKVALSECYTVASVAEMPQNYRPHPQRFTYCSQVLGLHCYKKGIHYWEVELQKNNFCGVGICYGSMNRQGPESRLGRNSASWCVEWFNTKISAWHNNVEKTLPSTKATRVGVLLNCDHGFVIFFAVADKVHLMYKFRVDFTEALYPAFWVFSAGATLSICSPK
inactive: [1] 0.047 | [2] 0.001 | [3] 0.001 | [4] 0.013 | [5] 0.044

UBE3B (UniProt Q7Z3V4)
Chain of UniProt Q7Z3V4 (Q7Z3V4 whole entry, looked up): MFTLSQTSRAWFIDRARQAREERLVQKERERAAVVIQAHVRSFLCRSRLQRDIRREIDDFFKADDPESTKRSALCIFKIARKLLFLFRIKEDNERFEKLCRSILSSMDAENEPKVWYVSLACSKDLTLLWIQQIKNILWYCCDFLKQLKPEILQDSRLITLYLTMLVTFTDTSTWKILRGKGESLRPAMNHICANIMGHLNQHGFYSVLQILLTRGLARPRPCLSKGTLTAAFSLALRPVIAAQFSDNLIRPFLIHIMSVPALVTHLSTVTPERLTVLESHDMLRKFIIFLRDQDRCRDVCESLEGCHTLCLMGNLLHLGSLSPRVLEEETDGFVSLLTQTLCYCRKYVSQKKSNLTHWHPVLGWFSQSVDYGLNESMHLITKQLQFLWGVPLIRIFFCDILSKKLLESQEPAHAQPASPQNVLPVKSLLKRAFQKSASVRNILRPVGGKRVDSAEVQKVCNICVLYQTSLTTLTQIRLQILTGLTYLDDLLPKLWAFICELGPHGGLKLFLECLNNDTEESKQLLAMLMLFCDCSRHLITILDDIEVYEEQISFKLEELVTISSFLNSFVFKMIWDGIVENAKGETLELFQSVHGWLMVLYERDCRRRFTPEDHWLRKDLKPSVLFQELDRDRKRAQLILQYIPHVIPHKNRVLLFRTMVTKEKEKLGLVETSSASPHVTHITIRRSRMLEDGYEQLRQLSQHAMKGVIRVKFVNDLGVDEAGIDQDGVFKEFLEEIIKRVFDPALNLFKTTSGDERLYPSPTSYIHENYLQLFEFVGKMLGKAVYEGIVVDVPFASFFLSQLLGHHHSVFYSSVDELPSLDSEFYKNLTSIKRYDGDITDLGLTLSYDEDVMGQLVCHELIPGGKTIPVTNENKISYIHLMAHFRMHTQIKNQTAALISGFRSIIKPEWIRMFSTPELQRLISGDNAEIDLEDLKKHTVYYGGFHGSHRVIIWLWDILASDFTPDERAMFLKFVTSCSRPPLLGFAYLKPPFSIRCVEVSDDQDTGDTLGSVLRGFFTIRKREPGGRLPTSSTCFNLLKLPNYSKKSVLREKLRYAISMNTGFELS
inactive: [1] -0.085 | [2] -0.144 | [3] -0.047 | [4] -0.045 | [5] 0.078

TJP1 isoform 2 (UniProt Q07157)
inactive: [1] 0.048 | [2] 0.02 | [3] 0 | [4] 0.061 | [5] -0.009

TTK (UniProt P33981)
Chain of UniProt P33981 (P33981 whole entry, looked up): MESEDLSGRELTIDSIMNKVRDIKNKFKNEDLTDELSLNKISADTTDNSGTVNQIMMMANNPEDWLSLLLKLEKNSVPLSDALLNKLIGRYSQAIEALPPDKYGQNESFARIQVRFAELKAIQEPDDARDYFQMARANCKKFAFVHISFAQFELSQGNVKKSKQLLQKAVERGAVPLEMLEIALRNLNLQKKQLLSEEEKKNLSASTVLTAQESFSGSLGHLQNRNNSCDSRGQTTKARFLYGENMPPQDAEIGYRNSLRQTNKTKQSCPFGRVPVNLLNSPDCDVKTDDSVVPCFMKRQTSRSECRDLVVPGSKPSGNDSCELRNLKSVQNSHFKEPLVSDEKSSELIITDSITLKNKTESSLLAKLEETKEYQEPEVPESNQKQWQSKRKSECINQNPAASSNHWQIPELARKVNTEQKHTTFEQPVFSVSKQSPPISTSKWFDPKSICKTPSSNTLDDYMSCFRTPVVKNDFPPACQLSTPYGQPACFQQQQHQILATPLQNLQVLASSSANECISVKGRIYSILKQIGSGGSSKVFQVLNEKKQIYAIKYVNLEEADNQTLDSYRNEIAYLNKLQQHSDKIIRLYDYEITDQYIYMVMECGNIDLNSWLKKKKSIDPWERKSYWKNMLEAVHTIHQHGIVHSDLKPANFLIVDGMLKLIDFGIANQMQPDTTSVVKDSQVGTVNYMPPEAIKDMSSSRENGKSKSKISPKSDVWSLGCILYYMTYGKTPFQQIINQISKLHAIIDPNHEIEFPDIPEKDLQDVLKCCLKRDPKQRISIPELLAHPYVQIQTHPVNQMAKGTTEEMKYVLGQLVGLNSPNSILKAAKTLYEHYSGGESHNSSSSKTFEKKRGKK
inactive: [1] -0.016 | [2] -0.003 | [3] 0.068 | [4] 0.02 | [5] 0.003

TPM3 (UniProt P06753)
Chain of UniProt P06753 (P06753 whole entry, looked up): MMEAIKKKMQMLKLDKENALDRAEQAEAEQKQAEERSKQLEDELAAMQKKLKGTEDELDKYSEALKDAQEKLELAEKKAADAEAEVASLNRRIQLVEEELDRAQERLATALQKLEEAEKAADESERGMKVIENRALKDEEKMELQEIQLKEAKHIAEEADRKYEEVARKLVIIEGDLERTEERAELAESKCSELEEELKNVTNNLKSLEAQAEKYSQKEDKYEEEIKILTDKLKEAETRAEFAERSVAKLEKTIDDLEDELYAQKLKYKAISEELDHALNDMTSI
inactive: [1] -0.018 | [2] 0.008 | [3] -0.018 | [4] 0.015 | [5] 0.057
